PD-1 reversal: activators reversing PD-1 mediated T-cell inhibition, primary screen, luminescence, primary human CD4 T cells, PD-L1 beads; CellTiter-Glo 96 h; AID 2316, 2010; 29,000 tested, under 10 active; activation, % (no concentration beside the values); call rule not given here
ROS inducer: ROS inducers in U2OS cancer cells, primary screen, cell-based, H2DCF-DA fluorescence. U2OS ROS induction. actives 2% (n = 46,000). ROS induction (% of piperlongumine), % at 10 µM; in the data active means ROS induction above about 79%, passing the limit was not always enough
YB-1 expr inh: inhibitors of YB-1 gene expression, primary screen, cell-based, fluorescence. U2OS, qRT-PCR YB-1 vs CDIP delta delta Cp, 16 h; hits give high values; zero = DMSO, each unit about twofold. delta delta Cp (YB-1 minus CDIP) (no concentration beside the values). actives 0.37% (n = 30,000);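 active means delta delta Cp rounded down to an integer at or above 3, about 3 SD of DMSO wells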;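 further: higher means less YB-1 transcript or more CDIP transcript relative to DMSO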
Numbers stand for hits; 0 = inactive; - = no result given. Compounds with a hit are over-represented: about 2.3% of the library has one in this group of screens.

SMILES	PD-1 reversal	ROS inducer	YB-1 expr inh
C=CCNC(=O)[C@H]1[C@@H]2C(=O)O[C@@H](c3ccccc3)[C@@H](c3ccccc3)N2[C@@H](c2ccccc2OCCO)[C@]12C(=O)N(C(=O)OCCOC)c1ccc(C#CC3(O)CCCCCC3)cc12	-	94.9	0
CC(=O)n1c(C=NCc2ccccc2)c(O)c2ccccc21	-	0	-
C/C=C(/C)C(=O)O[C@H]1C=C(CO)C(=O)[C@H](OC(=O)/C(C)=C/CO)[C@H]1C(C)C	0	87.0	0
COC(CNc1ncnc2c1c(-c1ccccc1)cn2-c1ccc(C)cc1)OC	-	0	-
COc1ccc(C)cc1NC(=O)CSc1nnc(-c2ccc(Cl)c(Cl)c2)n1C	0	0	-
C[C@@H]1CN([C@H](C)CO)C(=O)Cc2cc(NC(=O)CCN3CCOCC3)ccc2O[C@@H]1CN(C)Cc1ccc(Oc2ccccc2)cc1	0	87	0
O=c1c(Cl)c(NCc2ccco2)cnn1-c1ccccc1	0	0	0
CC(C)=CCOc1cc(C)cc2oc(=O)cc(-c3ccccc3)c12	-	84.1	-
C[C@H]1CN([C@@H](C)CO)C(=O)c2cc(NC(=O)Cc3cn(C)c4ccccc34)ccc2O[C@@H]1CN(C)Cc1ccc(Oc2ccccc2)cc1	-	134	0
Cc1ccc(/C=N/N(C)S(=O)(=O)c2ccc(C)cc2)cc1	0	95	0
COc1ccc(S(=O)(=O)Nc2ccc3c(c2)C(=O)N([C@H](C)CO)C[C@H](C)[C@@H](CN(C)Cc2ccc(Cl)c(Cl)c2)OCCCC[C@@H](C)O3)cc1	-	151	0
COc1ccc(S(=O)(=O)Nc2ccc3c(c2)CC(=O)N([C@H](C)CO)C[C@@H](C)[C@@H](CN(C)C(=O)Nc2ccc4c(c2)OCO4)O3)cc1	0	0	0
C[C@H](CO)N1C[C@H](C)[C@H](CN(C)Cc2ccc(Cl)c(Cl)c2)Oc2ccc(NC(=O)CCCCCC(=O)Nc3ccccc3N)cc2C1=O	0	0	0
C=CCNC(=O)c1ccc2c(c1)C1C3CCC(C3)C1C(c1ccccc1)N2 (stereo not given)	-	0	-
Cc1ccc(CNC(=O)CSc2nc(NC3CCCCC3)c3ccccc3n2)cc1	-	0	-
CCOC(=O)c1nnn2c1nc(Sc1nnc(-c3ccncc3)n1C)c1ccccc12	0	161	0
Cn1c(SCCC(=O)O)nnc1-c1ccncc1	0	0	-
CC(C)C(=O)NCCSc1c(-c2ccccc2)[nH]c2ccccc12	-	0	-
O=C(NC1CCCC1)c1ccc2c(c1)N(Cc1ccccc1)C(=O)CS2	-	0	-
Cc1ccc(N2C(=O)CC(Cc3ccccc3)C2=O)cc1 (stereo not given)	-	0	-
COc1ccc(CN(C)C[C@H]2OCCCC[C@@H](C)Oc3ccc(NS(=O)(=O)c4ccc(C)cc4)cc3C(=O)N([C@H](C)CO)C[C@@H]2C)cc1	-	0	0
CCOc1ccc(S(=O)(=O)NCc2ccccc2)cc1-c1nc2c(C(C)(C)C)nn(C)c2c(=O)[nH]1	0	201	0
CSc1ccc(-c2cc(=O)c3ccccc3o2)cc1	-	0	-
COc1ccc(CN(C)C[C@@H]2OCCCC[C@@H](C)Oc3ccc(NS(=O)(=O)c4ccc(Cl)cc4)cc3C(=O)N([C@H](C)CO)C[C@@H]2C)cc1	0	0	0
COc1ccc(S(=O)(=O)Nc2ccc3c(c2)CC(=O)N([C@H](C)CO)C[C@@H](C)[C@@H](CN(C)S(=O)(=O)c2c(C)noc2C)O3)cc1	0	89	0
SMILES	PD-1 reversal	ROS inducer	YB-1 expr inh
O=C(C1=C[C@@H](c2ccc3c(c2)Cc2ccccc2-3)C[C@@H](OCc2ccc(CO)cc2)O1)N1CCN(Cc2ccc3c(c2)OCO3)CC1	-	0	0
O=C1O[C@H](c2ccccc2)[C@H](c2ccccc2)N2[C@H]1[C@@H](C(=O)O)[C@]1(C(=O)Nc3ccc(C#CC4(O)CCCCCC4)cc31)[C@H]2c1ccc(OCCO)cc1	-	0	0
CCOC(=O)c1nn(-c2ccccc2)c(C#N)c1NC(=O)c1nn(CC)cc1Br	0	166	0
COC(CNC(=O)c1cc(=O)[nH]c2ccc(Br)cc12)OC	-	0	-
CC(C)(C)c1ccc(NC(=O)c2ccc(C(C)(C)C)s2)cc1	-	0	-
C[C@@H]1CN([C@H](C)CO)C(=O)c2cccc(NC(=O)c3nc4ccccc4s3)c2O[C@H]1CN(C)Cc1ccc(C(=O)Nc2ccccc2N)cc1	0	149.9	0
CC1CC(C)CN(S(=O)(=O)c2ccc3c(c2)oc(=O)n3CC(=O)NC(C)c2ccccc2)C1 (stereo not given)	-	0	-
CSc1c(CC(=O)NN)n(C)c2ccccc12	0	0	0
CCn1cc(/C=C(\NC(=O)c2ccccc2)C(=O)N2CCCC2)c2ccccc21	-	0	-
COc1ccc(-n2cc(-c3ccccc3)c3c(N4CCCCC4)ncnc32)cc1	-	116	-
CC(=O)N(Cc1ccccc1)c1ccccn1	-	0	-
COc1ccc(CN(C)C[C@@H]2Oc3ccc(NC(=O)c4ccncc4)cc3C(=O)N([C@H](C)CO)C[C@H]2C)cc1	-	149	0
Cc1sc(-n2cccc2)c(C(=O)NC(C)CCc2ccccc2)c1C (stereo not given)	-	0	-
O=C(COc1ccc(C(=O)Nc2ccc(F)cc2)cc1)Nc1cc(Cl)cc(Cl)c1	0	0	-
Cc1ccc(OC(=O)OCSc2nn[nH]n2)cc1	0	0	0
CN1CCC(N(C)Cc2ccc(-c3ccccc3[N+](=O)[O-])o2)CC1	0	0	-
CSc1ccccc1NC(=O)C(C)N(c1ccccc1)S(C)(=O)=O (stereo not given)	0	0	-
C[C@@H]1CN([C@H](C)CO)C(=O)Cc2cc(NC(=O)c3ccncc3)ccc2O[C@H]1CN(C)Cc1ccc(Oc2ccccc2)cc1	0	127	0
CC(C)=CCOc1c2ccoc2cc2oc(=O)ccc12	0	0	0
Cc1ccccc1NC(=O)C1CC(O)CN1C(=O)OCc1ccccc1 (stereo not given)	-	0	-
COC(=O)C(CC#Cc1ccc2c(c1)[C@]1(C(=O)N2)[C@H](C(=O)N2CCc3cc(OC)c(OC)cc3C2)[C@H]2C(=O)O[C@H](c3ccccc3)[C@H](c3ccccc3)N2[C@@H]1c1ccc(O)cc1)C(=O)OC	-	0	0
